Bioassay records deposited in PubChem by National Center for Advancing Translational Sciences (NCATS).
Cruzain noTriton: cruzain (T. cruzi) inhibition without detergent; purified cruzain, Z-FR-AMC fluorescence, no detergent; 200,000 compounds, 2.3% hits; P25779; Potency, µM, for inactives: max response, negative = inhibition, usual class: inhibitors;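 note: plate controls were enzyme without inhibitor for no effect and buffer without enzyme for full effect; nearly all actives have a fitted effect of over 40% in size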
Target sequence (P25779 123-467 limits assumed): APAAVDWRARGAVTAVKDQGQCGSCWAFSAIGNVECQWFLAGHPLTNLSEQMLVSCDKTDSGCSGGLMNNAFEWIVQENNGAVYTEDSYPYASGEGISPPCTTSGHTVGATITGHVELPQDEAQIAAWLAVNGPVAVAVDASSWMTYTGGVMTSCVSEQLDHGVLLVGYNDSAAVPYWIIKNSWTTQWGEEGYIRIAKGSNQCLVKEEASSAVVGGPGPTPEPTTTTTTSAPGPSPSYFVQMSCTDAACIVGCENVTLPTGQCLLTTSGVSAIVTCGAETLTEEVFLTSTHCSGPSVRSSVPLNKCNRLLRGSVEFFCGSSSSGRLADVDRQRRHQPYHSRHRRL
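Purified cruzain at 1.5 nM, pre-incubated 15 min with compound at room temperature in 100 mM sodium acetate pH 5.5, 5 mM DTT, 0.00005% Triton X-100. Reaction started with 2 uM Z-FR-AMC; AMC fluorescence increase over 60 s gives rate.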
Cruzain Triton: cruzain (T. cruzi) inhibition with detergent; P25779; purified cruzain, Z-FR-AMC fluorescence, 0.01% Triton; Potency, µM, inactives show max response, negative = inhibition, most hits filed as inhibitors; 200,000 compounds, 0.43% hits; AID 1478;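 note: plate controls were neutral wells for no effect and buffer without enzyme for full effect; nearly all actives have a fitted effect of over 40% in size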
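Z-FR-AMC hydrolysis (2 uM substrate) by cruzain (1.5 nM) monitored kinetically at ex 360/em 450 nm after 15 min room-temperature compound exposure; 0.01% Triton X-100, pH 5.5, 5 mM DTT.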
The depositor's hits bear a star; ? = inconclusive; ! = not confirmed by another sample. This is a sample that favours compounds with a hit; in the whole collection about 2.6% have one here. Calls come from the whole dose curve; as a rule, active = well fitted curve in the direction sought with a large enough effect; inconclusive = small, poorly fitted or top-dose-only effect, or another doubt; inactive = no such curve, though single readings can be large; an effect the other way counts as inactive or inconclusive. Potency is the fitted concentration of half-maximal effect.

SMILES	Cruzain noTriton	Cruzain Triton
O=C(CCN1C(=O)/C(=C/c2ccc3c(c2)OCO3)SC1=S)Nc1ccccc1	7.9µM*	-5%
CS/C(N)=C(C#N)/C(C#N)=C(\N)SC	-10%	1%
CN(C)c1ccc(/C=N/c2cc(-c3ccccc3)nn2-c2ccccc2)cc1	20µM*	-5%
C/C(=C\c1ccc(C(=O)O)cc1)c1ccc2c(c1)C(C)(C)CCC2(C)C	6.3µM*!	-8%
Cc1ccc(C)c(N2CCN(S(=O)(=O)c3ccc4[nH]c(=O)c(=O)[nH]c4c3)CC2)c1	19%	-2%
Cn1ncc2c(Nc3cc(C(F)(F)F)ccc3Cl)ncnc21	13%	0%
Cc1cc(Nc2sc(C(=O)c3ccc(F)cc3)c(N)c2C(=O)Nc2ccc(F)cc2)ccc1Cl	?	-6%
Cc1ccc(NC(=O)Nc2nnc(CSCCOc3ccc(Cl)cc3)s2)cc1	7.9µM*	0%
CCOc1ccc(-c2cc(NC(=O)c3cccc(Cl)c3)c(C(=O)OC)s2)cc1	7%	-2%
Cc1ccc2c(CC(=O)Nc3cccc(Cl)c3C)coc2c1	-16%	-2%
COc1ccccc1-c1noc(-c2ccc(N3CCN(C)CC3)c([N+](=O)[O-])c2)n1	-21%	-3%
Cc1ccc2ncc(C(=O)NCCc3ccc(S(N)(=O)=O)cc3)c(=O)n2c1	-13%	-1%
O=c1cc(-c2ccc(O)c(O)c2)oc2cc(O)cc(O)c12	-19%	-13%
Cc1ccc2c(CC(=O)Nc3ccc(S(=O)(=O)N4CCCCC4)cc3)coc2c1C	25µM*	-9%
CC(=O)c1c(N2CCCC2)[nH]c(-c2ccccc2)nc1=S	-6%	3%
CCC(C)c1ccc(OCC(=O)O)cc1 (configuration not stated)	-2%	3%
COc1ccc(CC(=O)NCCc2csc(-c3cccc(C)c3)n2)cc1	11%	-5%
CCc1ccc(/C=C2/SC(=S)N(CC(=O)Nc3nc4ccccc4s3)C2=O)cc1	3.2µM*	-8%
Cc1cccc(N2C(=O)CS(=O)(=O)C23C(=O)N(Cc2c(F)cccc2Cl)c2ccccc23)c1 (configuration not stated)	3.2µM*	-4%
Cc1ccc(NC(=O)c2ccc(Nc3c([N+](=O)[O-])cc([N+](=O)[O-])cc3[N+](=O)[O-])cc2)cc1	?	-8%
O=C(Cn1c(=O)n(Cc2ccccc2)c(=O)c2sc3ccccc3c21)Nc1ccc(F)cc1	-9%	-1%
CCOC(=O)c1c(NC(=O)C2CCCN(S(=O)(=O)c3ccccc3)C2)sc2c1CCCC2 (configuration not stated)	?	-3%
O=C(Nc1ccccc1-c1nc2ccccc2[nH]1)c1ccc(S(=O)(=O)N2CCCCC2)cc1	10µM*	-4%
Cc1ccc2nc(SCC(=O)Nc3ccc(C)c([N+](=O)[O-])c3)[nH]c2c1	-1%	-26%
CSc1nc(N(C)CCO)c2sc3nc(-c4ccco4)c4c(c3c2n1)CCC4	-25%	8.9µM*
SMILES	Cruzain noTriton	Cruzain Triton
COc1ccc2c(c1)Cc1sc(NC(=O)c3cccc(Cl)c3)nc1-2	9%	0%
O=C1OC(c2cc(I)c(O)c(I)c2)(c2cc(I)c(O)c(I)c2)c2ccccc21	6%	-16%
Cc1sc(N/N=C/c2cccnc2)nc1-c1ccc(Cl)cc1	16µM*	-7%
Fc1ccc(Cn2ccc(-c3cnc(-c4ccccc4)s3)n2)cc1	0%	1%
COc1cccc(-c2cc(C(=O)Nc3nc4ccccc4s3)c3ccccc3n2)c1	13µM*	-1%
Cc1ccc(-c2nnc(Nc3cccc(Br)c3)c3ccccc23)cc1S(=O)(=O)N1CCCCC1	6.3µM*	-3%
CC[C@@H]1O[C@]2(C=C[C@@H]1C)C[C@H]1C[C@H](CC=C(C)[C@@H](O[C@@H]3C[C@H](OC)[C@H](O[C@@H]4C[C@H](OC)[C@H](O)[C@H](C)O4)[C@H](C)O3)[C@@H](C)C=CC=C3CO[C@@H]4[C@@H](O)C(C)=C[C@@H](C(=O)O1)[C@]34O)O2	?	-4%
Cc1ccc(-c2nc(SCCOc3ccccc3C)n3[nH]c(=O)cc3n2)cc1	-10%	4%
COc1ccc(CNC(=O)c2cc(=O)[nH]c3ccc(S(=O)(=O)N4CCCC4)cc23)c(OC)c1	8%	0%
Cc1ccc(NC(=O)c2oc3ccccc3c2NC(=O)c2cc3ccccc3o2)cc1	?	0%
CCn1c(O)c(/C=C2\C=Nc3ccccc32)sc1=Nc1ccc(C)cc1	16µM*	3%
COc1ccc2[nH]cc(CCNc3cc(-c4ccoc4)ncn3)c2c1	-2%	-3%
COc1ccccc1Cc1nc2ccccc2nc1SCC(=O)Nc1ccccc1C(F)(F)F	-2%	1%
Cc1ccc(NC(=O)CSc2nc3c(c(=O)[nH]2)CCC3)cc1C	?	2%
Cc1ccc(CNC(=O)C(C)n2ccc3cc(S(=O)(=O)N4CCCC4)ccc32)cc1 (configuration not stated)	2%	-5%
Cc1ccc(NC(=O)CSc2nc3c(c(=O)[nH]2)CCC3)cc1Cl	-7%	-6%
c1ccc2c(CN3CCN(Cc4c[nH]c5ccccc45)CC3)c[nH]c2c1	3%	2%
CCN(CC)S(=O)(=O)c1ccc2c(c1)N(CC(=O)Nc1ccccc1F)C(=O)C1CCCN21 (configuration not stated)	?	-6%
Nc1cccc(-c2cn3ccsc3n2)c1	10%	-2%
COc1cc(-c2ccc(NC(=O)c3ccc(C)cc3)c(OC)c2)ccc1NC(=O)c1ccc(C)cc1	-30%	-1%
C=CCSc1nnc(NC(=O)CSc2nc3ccccc3o2)s1	16µM*	8%
CC(C)c1ccc(S(=O)(=O)c2cn(Cc3ccc(F)cc3)c3cc4c(cc3c2=O)OCO4)cc1	?	-2%
Cc1ccc(NC(=O)Cn2c(-c3ccc4c(c3)OCO4)cn(-c3ccccc3)c2=O)cc1C	-21%	-8%
N#Cc1c(NC(=O)Cn2nc(C(F)(F)F)c3c2CCCC3)sc2c1CCC2	7.9µM*	8%
CCC1(C)Cc2nc3[nH]c(=S)n(-c4ccc(C)cc4)c(=O)c3cc2CO1 (configuration not stated)	20µM*	1%
SMILES	Cruzain noTriton	Cruzain Triton
Cc1ccc(C(=O)N/C(=C\c2ccc([N+](=O)[O-])cc2)C(=O)NCCc2ccccc2)cc1	?	0%
Cc1ccc(NC(=O)Cc2nnc(SCC(=O)c3ccc(Br)cc3)n2C)cc1Cl	13µM*	7%
Cc1ccc(NC(=O)N2N=C(c3ccc(F)cc3)CC2c2ccc(F)cc2)cc1 (configuration not stated)	1.3µM*	1%
COC(=O)c1sc(N)c(C(=O)OC)c1COC(=O)[C@@H](NS(=O)(=O)c1cccc(Cl)c1)C(C)C	10%	-8%
CCOC(=O)n1c(=O)oc2ccccc21	2%	7%
CN1C2CCC1CC(OC(=O)C(O)c1ccccc1)C2 (configuration not stated)	4%	2%
O=C1c2oc3ccc(F)cc3c(=O)c2C(c2cccc([N+](=O)[O-])c2)N1CCCN1CCOCC1 (configuration not stated)	-9%	-5%
Cc1cc2oc(=O)cc(CN3CCN(C/C=C/c4ccccc4)CC3)c2cc1O	-21%	-1%
CCOc1ccccc1NC(=O)c1c(NCc2ccc(OC)c(OC)c2OC)sc2c1CCC(C)C2 (configuration not stated)	26%	-11%
CC(Sc1nnc(Nc2ccccc2)s1)C(=O)NC1CCCc2ccccc21 (configuration not stated)	-12%	-10%
